The results in this text go back to ChEMBL document CHEMBL3988442, “University of Dundee, Small-Polar-MMV Screening Library” (2021).

The structures appear in SMILES notation. Among all 48,000 compounds or so, about 13,000 (27%) showed an effect of 50% or more. The list shows a part of the results.

For this assay, the system named is Wolbachia pipientis. Kind of assay: Anti-Wolbachia Cell-Based Screen. It counts as functional. Details: scale not given: in the data most compounds retested in dose-response had high values. The settings on record: 5 µM.
In the case of `COCCS(=O)(=O)Nc1cc(Cl)ccn1`, the “Percent Effect” value was 7.348%.
The same measure for `O=C(COc1cccc(F)c1)N1C[C@H](CO)C[C@H](CN2CCCC2)C1`: -0.9347%.
The same measure for `Cc1cc(N2CCN(C(=O)c3cc(Cl)c[nH]3)CC2)nc(C(C)C)n1`: -12.01%; for `CC1CCN(c2ccc3c(-c4ncc(C(=O)O)s4)noc3c2)CC1`: -16.58%; for `CCn1cc(CN2CCCN(C(=O)CCCn3cncn3)CC2)cn1`: 2.568%.
For `CS(=O)(=O)N1CCC2(CC1)CN(CC1CC1)CC21CCNC1=O.O=C(O)C(F)(F)F` (stereo not drawn), the “Percent Effect” value was -40.94%.
In the case of `CCc1nc(CN(C)C2CCN(Cc3nnc(C4CCC4)o3)C2)no1` (stereo not drawn), the “Percent Effect” value is 110.6%.
Turning to `O=C(NC1CC(=O)N(C2CC2)C1)c1cccs1` (stereo not drawn), the “Percent Effect” value was determined as 3.357%.
As to `CCS(=O)(=O)N1CC[C@]2(C[C@@H](OCC3CC3)CO2)C1`, the “Percent Effect” value is -6.112%.
The same measure for `N#Cc1cc(S(N)(=O)=O)ccc1NC1CCc2ccc(F)cc21` (stereo not drawn): -1.199%; for `O=C(CCc1nnc2ccccn2c1=O)NCc1ccco1`: 105.9%; for `Cc1nnc(NC(=O)NCCCN2CCC(C(N)=O)CC2)s1`: 105%.
As for `O=C1CN(Cc2nnc(-c3ccccc3Br)o2)CCN1`, the figure is -2.201%; as for `CN(C)CCN1CCN(Cc2cccc(C#N)c2)Cc2cccnc21.O=C(O)C(F)(F)F.O=C(O)C(F)(F)F.O=C(O)C(F)(F)F`, 101.9%.
As for `CN1C[C@@H](n2cnc(-c3ccccc3)c2-c2ccccn2)C[C@H]1C(=O)O`, the figure is -24.01%.
Consider `Cc1cc(CN2CCN(C(C)C(=O)NCc3cccs3)CC2)no1` (stereo not drawn), for which the “Percent Effect” value was determined as -4.683%.
`O=C(C[C@H]1[C@H]2CN(c3ncccn3)C[C@@H]12)Nc1cccnc1.O=C(O)C(F)(F)F.O=C(O)C(F)(F)F`: the “Percent Effect” value was -0.113%.
Regarding `Cc1nccn1CCCC(=O)N1CCC(Nc2cccnn2)CC1`, the “Percent Effect” value is listed as 11.87%.
`Cc1nc(C2CCCN(c3ncc(Br)cn3)C2)no1` (stereo not drawn): the “Percent Effect” value amounted to -7.201%.
As for `COc1ccc(C(=O)N2CCC(Oc3ccc(C)cc3)(C(=O)O)CC2)o1`, the figure is -8.575%.
For `Cc1nn(C)c(N(C)C)c1CNCc1cccnc1`, the “Percent Effect” value is 7.028%.
For `O=C(Nc1ccnn1C1CCCC1)c1ccc(NC2CC2)nc1`, the “Percent Effect” value is -4.734%.
Consider `Cc1cccc(C(=O)N(CC(=O)O)CC(C)C)c1`, for which the “Percent Effect” value is recorded as 94.29%.
The same measure for `CC(O)(CCc1ccccc1)CNC(=O)c1ccc(F)cc1` (stereo not drawn): -3.449%.
The same measure for `Cc1cncnc1C1CCN(CCO)CC1`: 125.7%.
Take `Cc1cccnc1CN1CCN(C(=O)c2cc(Cl)c[nH]c2=O)CC1`: the “Percent Effect” value was found to be -31.74%.
As for `CC(C)(C(=O)NCc1n[nH]c(=O)[nH]1)c1ccc(F)cc1`, the “Percent Effect” value is given as 1.866%.
The same measure for `Cc1ccccc1C(C)(C)CNC(=O)CN(C)c1cnccn1`: 6.052%.
The same measure for `O=S1(=O)C[C@@H]2[C@H](C1)N(Cc1nc3ccccc3[nH]1)CCN2CC1CC1`: 0.3251%; for `CCc1c(C)nn(CCNC(=O)C2CCCN(C(=O)N(C)C)C2)c1C` (stereo not drawn): -3.279%.
The same measure for `CCC1CCCCN1S(=O)(=O)c1c(N)noc1C` (stereo not drawn): 0.4068%; for `O=C1CCC2(CCCN(C(=O)Cc3cccs3)C2)N1` (stereo not drawn): -20.18%; for `O=C(NCc1cccnc1)N1CCc2ncnc(NC3CC3)c2CC1.O=C(O)C(F)(F)F`: 96.91%.
Take `CN(Cc1nnc2n1CCC2)S(=O)(=O)c1cc(Br)ccc1Br`: the “Percent Effect” value was 5.695%.
As for `CN(c1ncc(S(N)(=O)=O)s1)C1CCC1`, the figure is 11.92%.
As for `COc1ccc2nnc(CCCC(=O)Nc3nc4c(s3)CCC4)n2n1`, the figure is 114%; as for `CSCC1CCCN1CCc1ccncc1` (stereo not drawn), 7.935%; as for `c1ccc(CCN2CCCC2c2ccnc(Nc3ncccn3)n2)cc1` (stereo not drawn), 212.6%.
On to `Cc1cccc2[nH]c(C3CCN(C(=O)c4cnc[nH]c4=O)CC3)nc12`, for which the “Percent Effect” value was found to be -11.79%.
Take `CCOc1ccc(CC(CNC(=O)c2ccoc2)C(N)=O)cc1` (stereo not drawn): the “Percent Effect” value is reported as 0.9555%.
The same measure for `Cc1nc(CN2CCN(c3ccc(SC(C)C)nn3)CC2)cs1`: 68.89%; for `Cc1nnc(C(C)Nc2cccc(COCCc3ccccc3)c2)o1` (stereo not drawn): -2.129%.
As for `O=C(NCC1(N2CCOCC2)CCSC1)Nc1ccc(F)cc1` (stereo not drawn), the figure is -9.419%; as for `O=C(O)C(F)(F)F.O=C(O)C(F)(F)F.c1coc(CN2CCCn3c(CN4CCOCC4)nnc3C2)c1`, 102%.
The same measure for `CC(C)Cn1cncc1Cn1cccc(C(F)(F)F)c1=O`: 13.38%.
For the molecule `OC1CCN(c2nc(-c3ccccc3)no2)CC1`, the “Percent Effect” value is -0.7688%.
As for `O=C(CCc1ccsc1)NCc1ccnc(OC2CCOCC2)c1`, the “Percent Effect” value is -13.16%.
As for `CCCC(O)CN1CC(C)(C)CN(C(=O)c2ccc(Cl)cc2)CC1=O` (stereo not drawn), the figure is 78.76%; as for `Cc1cn2c(n1)CCC(NC(=O)c1cc(C(C)C)no1)C2` (stereo not drawn), 2.478%; as for `Cl.Cn1nc(C2CCCN(Cc3cccc(F)c3)C2)c2nccnc21` (stereo not drawn), 5.539%.
For `CCOc1ccc(C(=O)N2CCCC2c2c(C)nn(C)c2OC)cn1` (stereo not drawn), the “Percent Effect” value is reported as 122.4%.
The same measure for `Cn1cc(C(=O)NCc2ccc(N3CCNC(=O)C3)c(F)c2)cn1`: -29.09%.
For `Cc1cnn(CC2CCCN2Cc2coc(-c3cccs3)n2)c1` (stereo not drawn), the “Percent Effect” value is -13.53%.
As for `Cc1nc(O)cc(C2CCN(C(=O)c3ccsc3)CC2)n1`, the figure is -4.98%; as for `COc1cc(C)sc1C(=O)NCCC(=O)N(C)Cc1ccccc1`, -13.22%; as for `Cc1cc(C)n(CC2CCCN2CC(=O)NC2CCOCC2)n1` (stereo not drawn), -0.8879%.
For the molecule `COc1cccc(S(=O)(=O)CCNC(C)Cn2cccn2)c1` (stereo not drawn), the “Percent Effect” value is listed as -1.101%.
For the molecule `CC(O)CCN(C)c1nc2ccccc2c(=O)[nH]1` (stereo not drawn), the “Percent Effect” value was determined as 20.77%.
As for `O=C(Nc1ccc(CCN2CCC(O)CC2)cc1)C1CCOCC1`, the figure is 8.941%; as for `CC1CN(Cc2cnn(C)c2)CCN1c1ccc2nncn2n1` (stereo not drawn), 114.2%; as for `CCN(CCNCc1cccc(C#N)c1)C1CC1`, -10.23%.
The same measure for `C[C@@H]1CN(CCOc2ccc(Cl)cc2)CC[C@@]1(O)C1CCOCC1`: 95.64%; for `CC(=O)c1cnc(NCCc2csc(-c3cnccn3)n2)nc1C`: -3.465%.
As to `CSCCC(=O)NCc1cc2n(n1)CCCN(C1CCCCC1)C2`, the “Percent Effect” value is reported as 170.8%.
As for `COc1ccc(F)c(NCc2cnn(C3CCS(=O)(=O)C3)c2)c1` (stereo not drawn), the figure is 7.936%.
The same measure for `Cc1cnc(C(=O)N2CCC3(CCN3Cc3ccc(F)cc3)C2)cn1.O=C(O)C(F)(F)F` (stereo not drawn): 105.8%; for `CC(C)(NC(=O)C1CCCN(C2CCCC2)C1)c1nnc(N)s1` (stereo not drawn): -3.514%; for `Cc1ccc(N2C[C@H](C)[C@]3(CCN(c4cccnc4)C3=O)C2)nn1.O=C(O)C(F)(F)F.O=C(O)C(F)(F)F`: 82.56%.
As for `O=C(NCc1cccc(F)c1)N1CCc2ncnc(NC3CC3)c2CC1`, the “Percent Effect” value came out at 117.5%.
The same measure for `CCC1CN(CC(=O)Nc2cc(C)nn2C)CCO1` (stereo not drawn): 11.37%; for `CN(C)CCNC(=O)c1ccccc1NC(=O)c1cc(Cl)ccc1Cl`: 115.7%; for `O=C(c1ncncc1Cl)N1CCN(c2ccc(Cl)cc2)CC1`: -23.14%.
For `Cc1nn(CCC#N)c(C)c1[C@@H]1C=C[C@@H](NCc2ccc(F)cc2)C1`, the “Percent Effect” value is on record as -3.605%.
With `CCN1CCOCC12CCN(C(=O)Cc1cccs1)CC2.O=C(O)C(F)(F)F`, the “Percent Effect” value is given as 0.8444%.
In the case of `CCN1CCN(Cc2nc(Cc3ccccc3)n[nH]2)CC1`, the “Percent Effect” value is on record as 2.697%.
On to `CNC(=O)[C@@H](c1ccccc1)N1CCC[C@H]1C(=O)NCc1ccccn1.Cl.Cl`, for which the “Percent Effect” value is -0.04544%.
The same measure for `Cc1n[nH]c(SCC(=O)N[C@@H](C)C(N)=O)n1`: -9.569%; for `CC(C)c1nnc2n1CCN(C(=O)c1ccc(S(C)(=O)=O)cc1)C2`: -9.775%; for `Cc1c(Br)cc2c(c1C)OCC(N(C)C)C2=O` (stereo not drawn): 95.66%.
The same measure for `Cc1cccc(CN2CC[C@H]3CO[C@H](CNC(=O)N(C)C)[C@H]3C2)c1.O=C(O)C(F)(F)F`: -5.522%.
As for `c1ccc(COC[C@]23COC[C@H]2CN(c2ncccn2)C3)nc1`, the figure is 107.1%; as for `CC(C)C(NC(=O)c1ccccc1F)C(=O)Nc1cnn(C)c1` (stereo not drawn), 10.34%.
On to `Cc1nn(C)c(C)c1C1COCCN1C(=O)Cc1cccc(F)c1` (stereo not drawn), for which the “Percent Effect” value is -20.34%.
As for `CCNc1ccnc(NC2CCN(C(=O)c3ccc(C)cc3)CC2)n1`, the figure is 10.68%.
As for `CCc1ocnc1C(=O)Nc1ccc2ccn(CCN(C)C)c2c1`, the figure is -13.13%; as for `Oc1ncccc1-c1nc(-c2cccc(CN3CCOCC3)c2)no1`, -1.647%.
`Cc1ccccc1N1CCCN(C(=O)CCCS(N)(=O)=O)CC1`: the “Percent Effect” value was -5.383%.
As for `Cc1ccc(CN(C(=O)NCC(c2cccs2)N(C)C)C2CC2)o1` (stereo not drawn), the figure is 16.5%; as for `CCn1c(C2CCCN(Cc3cc(F)ccc3OC)C2)nn(C)c1=O` (stereo not drawn), -8.154%.
As to `CCn1nc(C)cc1C(=O)NCc1nc(C)cc(C)n1`, the “Percent Effect” value is given as -9.292%.
Take `CC(C)N(C)S(=O)(=O)N(C)Cc1cnn(C)c1`: the “Percent Effect” value is on record as -10.04%.
The same measure for `O=C(C1=CCCC1)N1C[C@@H]2COC[C@]2(COc2ncccc2F)C1.O=C(O)C(F)(F)F`: 91.91%; for `CN(C)c1cc(N2CCN(c3ccccn3)CC2)ncn1`: 109.8%.
Turning to `O=c1[nH][nH]cc1-c1ccnc(NCCN2CCCCC2)n1`, the “Percent Effect” value came out at 112.5%.
As for `Cc1ccc(NC(=O)N(C)C)c(C(=O)OCC(=O)NC2CCCC2)c1`, the “Percent Effect” value is recorded as -9.857%.
For `O=C(Nc1ccc(N2CCCCC2)nc1)N1CCc2sccc2C1`, the “Percent Effect” value was found to be 2.777%.
Turning to `CCC(CO)N(Cc1ccsc1)Cc1ccc(-c2ccn[nH]2)s1` (stereo not drawn), the “Percent Effect” value is -9.048%.
With `CC(=O)NCCNC(=O)c1ccc(C)c(-n2cccc2)c1`, the “Percent Effect” value was found to be 112.1%.
As for `CCNC(=O)N(C)C1CCN(Cc2ncc(C)c(OC)c2C)CC1`, the figure is 110.9%; as for `NC(=O)c1ccc(S(=O)(=O)NC2CCN(Cc3ccccc3)C2=O)cc1` (stereo not drawn), -1.969%.
The same measure for `Cc1ccc(C(=O)N2CC3(CCCCC3)c3cc(C(=O)O)ccc32)cn1.O=C(O)C(F)(F)F`: -4.08%.
The same measure for `CC(C)CC(CO)NS(=O)(=O)Cc1ccon1` (stereo not drawn): 92.95%; for `Cc1nnc([C@H]2C[C@H]3OCC[C@H]3N(S(=O)(=O)N(C)C)C2)o1`: -11.67%.
